Sampled rows, rich in hits. Any-hit rate of the full collection: about 2.9%.
HEK293 cAMP cs: qHTS Assay for Agonists of the Thyroid Stimulating Hormone Receptor: Activators of Intracellular cAMP Concentrations in Parental HEK 293 | 73,000 tested, 2.5% active | Potency, µM (doses to about 57.1 µM), without a hit: top-dose activation, hits mostly activators | AID 938, 2007 | parental HEK293 CNG cAMP sensor, membrane potential fluorescence; active = well fitted activation curve with a large enough effect; inconclusive = small, poorly fitted or top-dose-only effect; inactive = no such curve, though single readings can be large or run the other way; also: % of control where 0% means no effect; nearly all actives have a fitted effect of over 55% in size
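Counterscreen for endogenous-receptor signalling: CNG-channel HEK 293 cells report cAMP rise by membrane depolarization. After 60 min dye equilibration with 100 uM RO 20-1724, compounds incubated 30 min before bottom-read fluorescence at 590 nm.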
TSHR ag: qHTS Assay for Agonists of the Thyroid Stimulating Hormone Receptor | AID 926, 2007 | HEK293-CNG-TSHR cells (CNG channel as cAMP sensor), membrane potential dye, cAMP | 73,000 tested, 0.48% active | Potency, µM (titrated, usually from 57.1 µM), for inactives: at the top dose activation, actives largely listed as activators; active = well fitted activation curve with a large enough effect in the main read-out, with a control signal flat, not every such curve was filed as active; inconclusive = small, poorly fitted or top-dose-only effect, or a change in a side signal; inactive = no such curve, though single readings can be large or run the other way; % of control where 0% means no effect;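 also: the control signal comes from parental cells without the receptor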
Target sequence (P16473 whole entry, looked up): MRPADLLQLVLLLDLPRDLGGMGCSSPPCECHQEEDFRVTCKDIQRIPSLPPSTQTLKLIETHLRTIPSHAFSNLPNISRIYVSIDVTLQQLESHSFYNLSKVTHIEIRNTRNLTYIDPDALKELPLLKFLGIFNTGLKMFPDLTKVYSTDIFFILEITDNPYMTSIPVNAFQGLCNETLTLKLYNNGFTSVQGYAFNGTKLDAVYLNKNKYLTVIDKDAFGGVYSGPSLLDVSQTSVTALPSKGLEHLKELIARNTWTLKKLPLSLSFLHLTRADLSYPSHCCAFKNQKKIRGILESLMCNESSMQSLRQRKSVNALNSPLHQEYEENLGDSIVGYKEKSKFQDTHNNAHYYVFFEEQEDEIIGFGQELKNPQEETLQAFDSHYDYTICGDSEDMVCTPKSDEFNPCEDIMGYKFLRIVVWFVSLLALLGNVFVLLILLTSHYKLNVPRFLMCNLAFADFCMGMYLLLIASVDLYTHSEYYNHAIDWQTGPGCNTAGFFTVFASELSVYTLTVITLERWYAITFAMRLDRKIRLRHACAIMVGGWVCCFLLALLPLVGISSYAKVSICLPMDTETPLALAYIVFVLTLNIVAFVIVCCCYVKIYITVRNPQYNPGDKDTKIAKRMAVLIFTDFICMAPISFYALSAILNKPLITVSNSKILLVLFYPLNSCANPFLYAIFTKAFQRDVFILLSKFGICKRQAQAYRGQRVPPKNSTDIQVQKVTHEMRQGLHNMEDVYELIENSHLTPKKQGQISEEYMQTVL
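HEK 293 cells stably expressing TSHR and a modified CNG channel, with CNG-only parental cells as counterscreen, were preloaded 60 min at room temperature with membrane potential dye containing 100 uM RO 20-1724. Compound exposure was 30 min, and depolarization was read as fluorescence at 590 nm.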
The depositor's hits bear a star; ? = inconclusive; / = not tested or not shown; ! = not active in a repeat; [ ] = remark or other dose. Potency is read from the fitted curve at half-maximal effect.

SMILES | HEK293 cAMP cs | TSHR ag
CCOCCCN(C(=O)CNC(=O)c1ccco1)C(C(=O)NC1CCCC1)c1ccccc1C (stereo unspecified) | 31.6µM* | ?
CCOC(=O)c1cc2c(ccn2C)n1Cc1ccccc1C | 25.1µM* | ?
C[C@@H]1C(=O)O[C@H]2[C@@H](O)[C@@]34[C@H]5C[C@H](C(C)(C)C)[C@@]36[C@H](OC(=O)[C@@H]6O)O[C@@]4(C(=O)O5)[C@@]12O | 5.5% | -5.2%
O=C(C1CCCN(S(=O)(=O)c2ccccc2)C1)N1CCN(c2ncccn2)CC1 (stereo unspecified) | 7.9% | -2.2%
O=C(N[C@@]1(C(=O)O)C[C@@H]1c1ccccc1)c1ccccc1 | 5.7%[11.4 µM] | 3.0%[11.4 µM]
CCOC(=O)[C@]1(CC(=O)O)CCCC1=O | 3.8%[11.4 µM] | 0.2%[11.4 µM]
CCOC(=O)Cn1c(CN2CCN(c3cccc(Cl)c3)CC2)nc2c1c(=O)[nH]c(=O)n2C | 20µM* | ?
COC(=O)c1ccc2c(=O)n(CCN3CCOCC3)c(SCC(=O)NC3CCCCC3)nc2c1 | -2.2% | -8.4%
CN(C)c1ccc(/C=N\NC(=O)c2cnc3ccccc3c2)cc1 | -3.3%[11.4 µM] | -7.2%[11.4 µM]
O=C(c1cc(-c2ccc3c(c2)OCO3)on1)N1CCN(c2ccc(F)cc2)CC1 | 31.6µM* | ?
COc1ccccc1-c1noc(-c2ccccc2C(=O)Nc2ccccc2)n1 | 25.1µM* | ?
Cc1nc2cnc(N3CCN(C)CC3)nc2n(C2CC2)c1=O | 2.5% | -3.3%
CCn1c(SCC(=O)c2ccc(Cl)cc2)nnc1-c1ccoc1C | 25.1µM* | ?
O=C(OCc1nnc(-c2ccccc2)o1)c1ccc2c(c1)OCO2 | 39.8µM* | ?
Oc1ccc(N2CCN(c3ncnc4sc5c(c34)CCC5)CC2)cc1 | 1.9% | /
CCn1c(SCC(=O)c2cc(C)n(CC3CCCO3)c2C)nc2ccccc21 (stereo unspecified) | 12.5% | 13.9%
CCOC(=O)CCN1C(=O)[C@H]2[C@H]3[C@H](O)[C@H](O)C/C(=N/OC[C@@H](O)COCc4ccco4)[C@H]3CC[C@@H]2C1=O | 1.9%[11.4 µM] | 5.1%[11.4 µM]
Cc1cc(C)nc(NC(=O)c2c(-c3c(Cl)cccc3Cl)noc2C)n1 | 1.6% | -2.4%
Cc1cc(C(=O)CSc2nnnn2-c2ccccc2)c(C)n1CC1CCCO1 (stereo unspecified) | 25.1µM* | ?
CO[C@@H]1COC(=O)[C@@H](CCSC)NC(=O)C/C=C\[C@@H](C)COC(=O)CCC[C@H]1C | 1.3%[11.4 µM] | 25.5%[11.4 µM]
c1ccc2c(N3CCCCC3)nc(N3CCCC3)nc2c1 | 12.6µM* | ?
CCCn1c(C)nc2c(c1=O)c1nc3ccccc3nc1n2CCC1=CCCCC1 | 20µM* | ?
Cc1cc(NC(=O)COC(=O)c2cccc(S(=O)(=O)N3CCOCC3)c2)no1 | 1.6% | -3.1%
COc1ncc2nc(CCc3ccccc3)c(=O)n(Cc3cccs3)c2n1 | 10µM* | ?
O=S(=O)(c1ccccc1)N1CCC2(CCN(Cc3ccccc3)CC2)CC1 | -1.8% | -1.7%
SMILES | HEK293 cAMP cs | TSHR ag
N#Cc1nc(-c2ccco2)oc1N1CCCC1 | 11.2% | 6.5%
COCCNC(=O)c1ccccc1NC(=O)COc1ccccc1 | 0.2% | 6.1%
C[C@@H](C(=O)NCc1ccccc1)[C@@H]1C[C@@]1(C)[C@@H](NC(=O)OCc1ccccc1)c1ccccc1 | 11.6% | 5.7%
COc1ccc(NC(=O)c2ccccc2NC(=O)c2ccco2)c(OC)c1 | 8.5%[11.4 µM] | 16.7%[11.4 µM]
N#Cc1cc2c(nc1SCC(O)CS(=O)(=O)Cc1ccccc1)CCCC2 (stereo unspecified) | 20.2% | 21.5%
Cc1nc(Nc2ccccc2)c2nc(-c3ccccc3)n(CCN3CCOCC3)c2n1 | 28.2% | 9.3%
COc1ccccc1N=c1oc2cc(O)ccc2cc1C(=O)NCC1CCCO1 (stereo unspecified) | 1.58µM* | ?
CC(C)(CO[C@H]1C[C@H]2CC[C@@]1(C)C2(C)C)[N+](=O)[O-] | -2.2%[11.4 µM] | 2.3%[11.4 µM]
N#Cc1c(N2CCN(C(=O)c3ccco3)CC2)nc(-c2ccccc2)c2c1CCCC2 | 15.8µM* | ?
CCOc1ccccc1C1C2C(=O)N(c3ccccc3)C(=O)C2ON1c1ccccc1 (stereo unspecified) | 14.4% | 12.8%
CC(=O)Nc1cccc(NC(=O)c2c(-c3c(Cl)cccc3Cl)noc2C)c1 | -11.7%[11.4 µM] | 2µM*
NS(=O)(=O)c1cc2c(cc1Cl)=NC(CCC(=O)O)=NS=2(=O)O | -3.9%[11.4 µM] | 0.5%[11.4 µM]
CCc1ccccc1 | -6.7% | -0.4%
CCOC(=O)c1c(C)c(C(=O)Nc2ccc3c(c2)OCCO3)c(C)n1C | 26.2% | -1.5%[11.4 µM]
C[N@@+]1(CC[N@@+]2(C)CCC[C@H]2c2cccnc2)CCC[C@@H]1c1cccnc1 | 11.1%[11.4 µM] | 3.3%[11.4 µM]
c1ccc2c(c1)Cn1nnnc1-2 | 2.7% | 2.5%
CC(=O)/C(=C\c1ccccc1F)C(=O)c1ccccc1 | 5.0%[11.4 µM] | 3.9%[11.4 µM]
CNCCCC12CCC(c3ccccc31)c1ccccc12 | 39.8µM*! | ?
Cc1ccc(-c2nc(CS(=O)(=O)CC(=O)N3CCc4ccccc4C3)c(C)o2)cc1 | 1.58µM* | ?
CC1=C(C(=O)OCc2ccccc2)C(c2ccccc2)NC(=O)N1CCCCCC(=O)O (stereo unspecified) | 28.3% | /
CC(=O)NC(CC(C)C)C(=O)NC(Cc1ccccc1)C(N)=O (stereo unspecified) | -4.9% | -1.8%
CC(C)=NO[C@@H](C)c1cc(-c2c(C)cc(C)cc2C)no1 | 23.2%[11.4 µM] | 0.0%[11.4 µM]
N#CCc1ccccc1[N+](=O)[O-] | 6.0% | -0.3%
C[C@@H](C(=O)N[C@@H](CO)Cc1ccccc1)[C@@H]1C[C@@]1(C)[C@@H](NC(=O)OCc1ccccc1)c1ccccc1 | -1.9% | 17.6%
COc1ccc(Oc2cn[nH]c2-c2ccc(O)cc2O)cc1 | 2µM* | ?
SMILES | HEK293 cAMP cs | TSHR ag
c1ccc(C(c2nnnn2C2CCCCC2)N2CCc3ccccc3C2)nc1 (stereo unspecified) | 19.4% | 9.3%
CC[C@H]1C2=C3C(CC[C@H]4C(OCc5ccc(F)cc5C(F)(F)F)OC[C@](C)([C@@H]34)N(C(=O)OC(C)(C)C)C2)C(COC)C1COC (stereo partly specified) | 5.7% | /
CC1(C)S[C@@H]2[C@H](C(=O)O)N=C(Cc3ccccc3)N2[C@H]1C(=O)O | 4.8%[11.4 µM] | -2.0%[11.4 µM]
Cc1cc(-c2nnc3n2N=C(c2ccc(-c4ccccc4)cc2)CS3)n[nH]1 | 31.6µM* | ?
Cc1nc(-n2nnc3ccccc32)c2c3c(sc2n1)CCCC3 | 20µM* | ?
CN(C)Cc1ccccc1-c1nc(N2CCOCC2)c2ccccc2n1 | 7.94µM* | ?
CCCCn1c(SCC(N)=O)nnc1-c1ccco1 | 20.3% | 8.1%
O=C(c1cc(C(F)(F)F)cc(C(F)(F)F)c1)N1CCC2(CC1)CN(c1ccccc1)C2 | 12.5% | 2.1%
O=S(=O)(c1ccccc1)N1CCC2(CCCN(Cc3ccccc3)C2)CC1 | 15.8µM* | ?
O=C(CN1C(=O)COc2ccccc21)N(Cc1cccnc1)Cc1cccc(F)c1 | 15.8µM* | ?
c1ccc2c(c1)Cc1cc3cc4c(cc3nc1-2)OCO4 | 23.9% | /
NC(=O)/N=C(\N)NC(=O)c1ccccc1 | 7.7%[11.4 µM] | -3.6%[11.4 µM]
CCN1C(C)=C(C(=O)OC)C(c2ccccc2)N2C(=O)[C@](O)(C(=O)OC)CC(C(C)=O)=C12 (stereo partly specified) | -1.4%[11.4 µM] | -4.9%[11.4 µM]
COc1ccc(NC(=O)N2CCC3(CC2)CCN(C(=O)c2ccncc2)CC3)cc1 | 8.3% | -0.7%
COc1ccccc1-c1nn2c(C3COc4ccccc4O3)nnc2s1 (stereo unspecified) | 25.1µM* | ?
Cc1ccc(C(=O)CSc2nnc(-c3ccco3)n2Cc2ccccc2)cc1 | 12.6µM* | ?
CCCn1c(SCC(=O)Nc2ccc3c(c2)OCCO3)nnc1-c1ccco1 | 7.4% | 0.4%

Assay outcomes from PubChem BioAssay.
